In publication PMC13494018:
Unmarked numbers belong to inactive results. How the calls were made is not given here.

Molecular target: CD276, Q5ZPR3
Sequence (Q5ZPR3 whole entry): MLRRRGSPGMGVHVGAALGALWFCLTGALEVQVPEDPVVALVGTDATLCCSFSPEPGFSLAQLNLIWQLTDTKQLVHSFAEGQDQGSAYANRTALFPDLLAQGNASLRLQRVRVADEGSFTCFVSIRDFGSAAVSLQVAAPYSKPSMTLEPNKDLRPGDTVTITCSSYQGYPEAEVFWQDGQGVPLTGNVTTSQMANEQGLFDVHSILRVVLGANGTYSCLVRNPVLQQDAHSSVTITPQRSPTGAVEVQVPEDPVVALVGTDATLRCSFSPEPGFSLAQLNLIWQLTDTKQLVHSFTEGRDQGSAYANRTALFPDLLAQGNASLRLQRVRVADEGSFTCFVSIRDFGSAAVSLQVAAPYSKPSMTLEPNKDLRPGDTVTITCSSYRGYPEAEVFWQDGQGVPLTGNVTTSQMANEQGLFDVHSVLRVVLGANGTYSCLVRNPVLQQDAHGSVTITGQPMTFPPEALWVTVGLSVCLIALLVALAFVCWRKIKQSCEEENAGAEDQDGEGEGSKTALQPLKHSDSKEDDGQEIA

| Binder | binding in a display sort |
| --- | --- |
| design_622_fcc41892-afde-4fb9-b6e8-b664fffd6a75_1399_dldesign_0_cycle1_af2pred (protein) GAALAAAKGVAEQVKRVAEEAEAADPSLAPIMEEYKRRAEELLKKAQENASDEAKVNEYLAELVELLGEVARLRREALAA | not found |
| design_622_fcc41892-afde-4fb9-b6e8-b664fffd6a75_1477_dldesign_0_cycle1_af2pred (protein) GEAVQTAVDALKLLSEERRRAAALVAADPENAEARAILERLEESFRAVARAAANPATAQEVGEAGIAEAERARERLAALA | not found |
| design_622_fcc41892-afde-4fb9-b6e8-b664fffd6a75_1610_dldesign_0_cycle1_af2pred (protein) DDAAKLASLREFLAQLVEIAKAGNAEQARVMARNARAAARSVAAAVASAAEALALGAEAEAEILAIAQEKAAAA | not found |
| design_622_fcc41892-afde-4fb9-b6e8-b664fffd6a75_1677_dldesign_0_cycle1_af2pred (protein) MEELEELKERSEEVKKRAEEAKKKGEELKKKSPKTAVAGNAVIALAKSAKELAEDPEKVEQAEKVLEIAEAIIKAA | not found |
| design_622_fcc41892-afde-4fb9-b6e8-b664fffd6a75_1795_dldesign_0_cycle1_af2pred (protein) ANAQLAKGYLTAGQVYLQSPDAAYQEQAATAAQAAAAYAEADPAMADLAKQAKALEAEAKAKAAAAKAAA | not found |
| design_622_fcc41892-afde-4fb9-b6e8-b664fffd6a75_1801_dldesign_0_cycle1_af2pred (protein) QALLEAASAIVEAAELAAKEVGPAAANALLTEAGKLLATGEAGLKAAVAEIDKVAKQASPEVAKKLLELRDKAAA | not found |
| design_622_fcc41892-afde-4fb9-b6e8-b664fffd6a75_1828_dldesign_0_cycle1_af2pred (protein) EAAAREAAARRLAAALEAAEAAAAGPLGPRVAVAAAEVALEVLAAHPRLSPEAVRAAHRLLVLGGRAAGILAA | not found |
| design_622_fcc41892-afde-4fb9-b6e8-b664fffd6a75_1873_dldesign_0_cycle1_af2pred (protein) NALVQAGKIAAQAAVSLAKNAIAHADEMSPEGLQGAIDVATALIEYAEKAAKEDPEVAKLVEEAKKLVAEAKAVLAAR | not found |
| design_622_fcc41892-afde-4fb9-b6e8-b664fffd6a75_1878_dldesign_0_cycle1_af2pred (protein) GRQQELNQALGLTLEAAKKASELNKEVLPLVNEAASLIAKAYLTGDKELLKKAIEKLKKAAELASEEVKVLLKKAAEHAKKAIEL | not found |
| design_622_fcc41892-afde-4fb9-b6e8-b664fffd6a75_1948_dldesign_0_cycle1_af2pred (protein) SEEALLLANQGVALASQGLIAGDDAKVKEGIKKIEEAKKLASPELAKTFDKLKATVEAMAAGTAAARAAAAAAA | not found |
| design_622_fcc41892-afde-4fb9-b6e8-b664fffd6a75_2129_dldesign_0_cycle1_af2pred (protein) AAAEAAARAALLAEGLALAHQAATFAAMAEYSPGVAPLAERARARLEAVTAAATPEVAAEIRAAYEASLARVRAALA | not found |
| design_622_fcc41892-afde-4fb9-b6e8-b664fffd6a75_2191_dldesign_0_cycle1_af2pred (protein) MKEEVEKLKKEAEKLVKEAKAAAEAGDSGKAVSLASEAFKVARELEKLPESKELGKELKAKAHEVLTLAAK | not found |
| design_622_fcc41892-afde-4fb9-b6e8-b664fffd6a75_2272_dldesign_0_cycle1_af2pred (protein) DEAKKQLEIATKMAEYALKQAEAALKDGRTAGTVVPAQVKTLKLLAESAEATGLEEAKKKAEEFKKKAKELEKAAEKAK | not found |
| design_622_fcc41892-afde-4fb9-b6e8-b664fffd6a75_2288_dldesign_0_cycle1_af2pred (protein) SAEEEVLAKVKELRDKVEAAAADPAKAAEGAALAQEALAFLEENLPVIRAGGQELKDAVHALLRAIARHNAVYN | not found |
| design_622_fcc41892-afde-4fb9-b6e8-b664fffd6a75_2329_dldesign_0_cycle1_af2pred (protein) AALREEAKKRVDAAVAAADAAAAADPLAGAIAYGELAVETARLAAELARADPAAGAEMRAKLVDISQKAIALALAAG | not found |
| design_622_fcc41892-afde-4fb9-b6e8-b664fffd6a75_2349_dldesign_0_cycle1_af2pred (protein) LTEELARETARGQRYAAELIALDPAAQELLEQVRRLSAAALQALLAGDEELAKKLAEEVKRLAEEIKARAEALK | not found |
| design_622_fcc41892-afde-4fb9-b6e8-b664fffd6a75_2361_dldesign_0_cycle1_af2pred (protein) EQEKKAKELLKKVKELAKKAEETIKAGIAAGLPKEEIVGKGGELVVEAAKKAAELARVGTPEQAAEARKIVAAAIKYLLKVAAA | not found |
| design_622_fcc41892-afde-4fb9-b6e8-b664fffd6a75_2371_dldesign_0_cycle1_af2pred (protein) SAAAAESNQELAKQLKAIAQANAKAGDAEAVERVARSAAAAAKAVSEHPEAQKALTEAAKEAQKLAQQVKAA | not found |
| design_623_6e2e8b1f-5d9a-4413-9869-27a184816b12_67_dldesign_0_cycle1_af2pred (protein) SREEELERVEEAIATARDVLAGAELTAAQVSPELAAAALRSAARTAVVLFEGEARRAEDEEARERLRKAAEEARKVAA | not found |
| design_623_6e2e8b1f-5d9a-4413-9869-27a184816b12_221_dldesign_0_cycle1_af2pred (protein) EEEEKRAAAKEAAALLEAAADDPATRGELVLQAIALLTRYPELAPYASAATRALALAAQEGVAAGAAALREVAAGVKALAE | not found |
